From PubChem BioAssay
The list is not random: actives were taken first. Their share in the collection is about 6.7%.
Pf Dd2 inh = P. falciparum Dd2 growth inhibition. AID 1159554. activity change, % at 10 µM. 2.3% of 94,000 active. SYBR Green, 72 h; stronger effect = lower value; in the data active = activity change below about -80%; inconclusive = no clear call, values can overlap the other calls
T cruzi growth-1 = blocks T. cruzi growth in NIH3T3 culture; T. cruzi beta-gal in NIH3T3, GalScreen luminescence, 90 h; inhibition, % at 8.34 µM; 5.9% of 77,000 active; AID 624255;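 active = mean inhibition above about 93%, with at least 55% of replicates each passing it, limit read from the data, passing the limit was not always enough; inconclusive = only one of those two conditions holds; inactive = neither condition holds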
C diff growth = C. difficile growth inhibition; AID 1259249; 0.25% of 86,000 active; Clostridium difficile clinical isolate growth, OD600, 24 h; stronger effect = lower value; growth activity, negative = inhibition, % at 16 µg/mL (by protocol);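 active = mean growth activity at or below -80% and every replicate also at or below -80%; inconclusive = mean at or below -80% but some replicate above -80%; inactive = mean growth activity above -80%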
T cruzi growth-2 = blocks T. cruzi growth in NIH3T3 host cells | 72% of 5,600 active | T. cruzi beta-gal in NIH3T3, GalScreen luminescence, 90 h | shares compounds with T cruzi growth-1 | inhibition, % at 8.35 µM;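 active = mean replicate inhibition above about 95% and at least 55% of replicates individually reaching it, limit read from the data; inconclusive = only one of the two criteria is met; inactive = neither criterion is met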
T cruzi growth-3 = Trypanosoma cruzi proliferation inhibition; shares compounds with T cruzi growth-1; T. cruzi beta-gal in NIH3T3, GalScreen luminescence, 90 h; inhibition, % at 2.09 µM; 21% of 5,600 active; AID 651740;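 active = mean inhibition above about 95%, with at least 55% of replicates also reaching it, limit read from the data; inconclusive = meets just one of the two conditions; inactive = meets neither condition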
NIH3T3 tox = kills mouse NIH/3T3 fibroblasts. shares compounds with T cruzi growth-1. NIH/3T3 viability, CellTiter-Glo ATP luminescence, 90 h. cytotoxicity (signal decrease), % at 8.35 µM. 14% of 5,600 active;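 active = mean signal decrease across replicates above about 35% based on untreated-well scatter, with enough replicates individually passing, limit read from the data; inconclusive = no rule stated though some were filed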
3T3 cytotox 2 = cytotoxicity in mouse NIH/3T3 fibroblasts | shares compounds with T cruzi growth-1 | NIH/3T3 viability, CellTiter-Glo ATP luminescence, 90 h | inhibition, % at 24.9 µM | 56% of 5,600 active;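 active = mean loss of cell viability signal at or above a set limit, and enough replicates individually reaching it; inconclusive = meets only the mean limit or only the replicate share; inactive = meets neither condition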
Of the large screens only hits and unclear results are named; the others gave an inactive call (follow-up assays come after a bar, where shown); ! = repeats disagree.

COc1ccc(NC(=O)Nc2ccc3c(c2)C(=O)N([C@H](C)CO)C[C@H](C)[C@H](CN(C)S(=O)(=O)c2ccc(C)cc2)OCCCC[C@H](C)O3)cc1	none (no result: T cruzi growth-1, C diff growth)
CN(C)c1ccc2c(c1)[C@H]1C[C@H](CC(=O)N3CCc4ccccc4C3)O[C@@H](CO)[C@H]1O2	none
C[C@H]1CN([C@@H](C)CO)S(=O)(=O)c2ccc(Br)cc2O[C@@H]1CN(C)S(=O)(=O)c1ccccc1	none (no result: T cruzi growth-1)
C[C@H](CO)N1C[C@H](C)[C@H](CN(C)Cc2ccc(Cl)c(Cl)c2)Oc2c(NS(=O)(=O)c3ccc(F)cc3)cccc2C1=O	none
OC[C@@H]1CC[C@@H]2O[C@H](CCc3ccc(C#CCc4ccccc4)cc3)[C@@H](n3cc(-c4ccccc4)nn3)C[C@@H]2O1	none (no result: T cruzi growth-1)
C[C@@H]1CCCCO[C@H](CN(C)S(=O)(=O)c2cccs2)[C@H](C)CN([C@H](C)CO)C(=O)c2cc(NS(=O)(=O)c3ccc(Cl)cc3)ccc2O1	Pf Dd2 inh -87, T cruzi growth-1 99 | T cruzi growth-2 102 | T cruzi growth-3 114 | NIH3T3 tox inactive | 3T3 cytotox 2 inactive
O=C(C[C@@H]1C[C@H]2c3cc(NS(=O)(=O)c4ccc(F)cc4)ccc3O[C@H]2[C@H](CO)O1)N1CCc2ccccc2C1	T cruzi growth-1 inconclusive | T cruzi growth-2 inactive | T cruzi growth-3 inactive | NIH3T3 tox inactive | 3T3 cytotox 2 inactive
OC[C@@H]1[C@@H](c2ccc(C#CC3CC3)cc2)[C@@H]2CN(CCC(F)(F)F)CCCCN12	none
COCC#Cc1ccc2c(c1)O[C@@H](CN(C)CC1CC1)[C@@H](C)CN([C@H](C)CO)S2(=O)=O	none (no result: T cruzi growth-1)
C[C@H]1CN([C@@H](C)CO)C(=O)c2cc(C3=CCCCC3)cnc2O[C@@H]1CN(C)C(=O)c1ccccc1	none
C[C@@H]1CCCCO[C@H](CN(C)CC2CCCCC2)[C@H](C)CN([C@@H](C)CO)C(=O)c2cc(NC(=O)Nc3ccc(C(F)(F)F)cc3)ccc2O1	Pf Dd2 inh -87.2, T cruzi growth-1 inconclusive, C diff growth -102.7 | T cruzi growth-2 96.9 | T cruzi growth-3 109.6 | NIH3T3 tox 120.7 | 3T3 cytotox 2 104.4
C[C@H](CO)N1C[C@H](C)[C@H](CN(C)Cc2ccc(Oc3ccccc3)cc2)Oc2ccc(NC(=O)c3ccncc3)cc2CC1=O	T cruzi growth-1 102 | T cruzi growth-2 102 | T cruzi growth-3 inactive | NIH3T3 tox inactive | 3T3 cytotox 2 103
COCC(=O)Nc1ccc2c(c1)C(=O)N(C)C[C@H](OC)[C@@H](C)CN(Cc1cncnc1)[C@@H](C)CO2	none
C[C@@H]1CCCCO[C@H](CN(C)S(=O)(=O)c2ccccc2)[C@H](C)CN([C@H](C)CO)C(=O)c2cc(NC(=O)Nc3ccc(C(F)(F)F)cc3)ccc2O1	none
COc1ccccc1-c1ccc([C@H]2[C@H]3CN(C(=O)NC4CCCC4)CCCCN3[C@H]2CO)cc1	none
Cc1ccc(S(=O)(=O)Nc2ccc3c(c2)C(=O)N([C@@H](C)CO)C[C@H](C)[C@H](CN(C)S(=O)(=O)c2ccc(Cl)cc2)OCCCC[C@@H](C)O3)cc1	Pf Dd2 inh -86, T cruzi growth-1 99 | T cruzi growth-2 102 | T cruzi growth-3 113 | NIH3T3 tox inactive | 3T3 cytotox 2 47
C[C@@H]1CCCCO[C@H](CN(C)C(=O)Nc2ccccc2)[C@H](C)CN([C@@H](C)CO)C(=O)c2cc(NC(=O)Nc3ccccc3)ccc2O1	none
CN(C)CC(=O)N1[C@H](CO)[C@@H](c2ccccc2)C12CN(C(=O)C1CCCC1)C2	none (no result: T cruzi growth-1)
C[C@H](CO)N1C[C@H](C)[C@@H](CN(C)C(=O)CC2CC2)Oc2ncc(C#C[C@@H](C)O)cc2C1=O	none (no result: Pf Dd2 inh)
COc1ccc2c3c(n(C)c2c1)[C@@H](CO)N(C(C)=O)CC31CN(C(=O)c2cnccn2)C1	none (no result: T cruzi growth-1)
C[C@H]1CCCCO[C@H](CN(C)Cc2ccncc2)[C@@H](C)CN([C@@H](C)CO)C(=O)c2cc(NC(=O)Nc3ccc(C(F)(F)F)cc3)ccc2O1	T cruzi growth-1 99 | T cruzi growth-2 100 | T cruzi growth-3 inactive | NIH3T3 tox inactive | 3T3 cytotox 2 83
COc1ccc(NC(=O)N(C)C[C@@H]2OCCCC[C@H](C)Oc3ccc(N(C)C)cc3C(=O)N([C@H](C)CO)C[C@@H]2C)cc1	none
O=C(C[C@@H]1C[C@@H]2c3cc(NC(=O)Nc4ccc(C(F)(F)F)cc4)ccc3O[C@@H]2[C@@H](CO)O1)NCc1ccc(Cl)cc1	T cruzi growth-1 112 (no result: C diff growth) | T cruzi growth-2 109 | T cruzi growth-3 inactive | NIH3T3 tox inactive | 3T3 cytotox 2 inactive
COCC#Cc1ccc2c(c1)O[C@@H](CN(C)Cc1ccccc1F)[C@H](C)CN([C@@H](C)CO)S2(=O)=O	none
N#C[C@@H]1[C@@H](c2ccccc2)[C@@H](CO)N1S(=O)(=O)c1ccc(-c2ccccc2)cc1	T cruzi growth-1 103 | T cruzi growth-2 100 | T cruzi growth-3 inactive | NIH3T3 tox inactive | 3T3 cytotox 2 inactive
N#C[C@@H]1[C@H](c2ccccc2/C=C/c2ccccc2)[C@H](CO)N1S(=O)(=O)c1cccc(F)c1	none (no result: T cruzi growth-1)
O=C(C[C@@H]1CC[C@@H]2[C@H](COC[C@H](O)CN2Cc2cccc(-c3ccncc3)c2)O1)N1CCN(c2ccccc2)CC1	none
O=C(C[C@H]1C[C@@H]2c3cc(NC(=O)c4ccc5c(c4)OCO5)ccc3O[C@@H]2[C@@H](CO)O1)NCc1ccc(Oc2ccccc2)cc1	T cruzi growth-1 148 | T cruzi growth-2 111 | T cruzi growth-3 inactive | NIH3T3 tox 42 | 3T3 cytotox 2 34
C[C@H]1CCCCO[C@H](CN(C)S(=O)(=O)c2ccc(Cl)cc2)[C@@H](C)CN([C@@H](C)CO)C(=O)c2cc(NS(=O)(=O)c3ccc(Cl)cc3)ccc2O1	none
Cc1ccc(S(=O)(=O)N(C)C[C@@H]2Oc3c(NS(C)(=O)=O)cccc3C(=O)N([C@H](C)CO)C[C@H]2C)cc1	none
OC[C@@H]1[C@H](c2ccc(C3=CCCC3)cc2)[C@@H]2CN(CCC(F)(F)F)CCCCN12	T cruzi growth-1 104 | T cruzi growth-2 inconclusive | T cruzi growth-3 inactive | NIH3T3 tox inactive | 3T3 cytotox 2 105
COc1ccccc1-c1ccc2c(c1)O[C@@H](CN(C)C)[C@@H](C)CN([C@H](C)CO)S2(=O)=O	none
C[C@H](CO)N1C[C@H](C)[C@@H](CN(C)Cc2ccccc2)Oc2cc(C#CCN(C)C)ccc2S1(=O)=O	none
N#Cc1ccc(-c2ccc3c(c2)[C@@H]2[C@@H](CCN2C(=O)c2ccccc2F)[C@@H](CO)N3)cc1	T cruzi growth-1 102 | T cruzi growth-2 103 | T cruzi growth-3 inactive | NIH3T3 tox inactive | 3T3 cytotox 2 50
Cc1ccccc1-c1ccc([C@H]2[C@H]3CN(C(=O)NC4CCCC4)CCCCN3[C@H]2CO)cc1	T cruzi growth-1 112.4 | T cruzi growth-2 105.5 | T cruzi growth-3 inactive | NIH3T3 tox inactive | 3T3 cytotox 2 54.7
